Source: PubChem BioAssay (NCI)
The panel holds about 83,000 compounds, 20% with a hit somewhere; the sample as a whole holds those more often.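 Interpretation: 100, growth as untreated; towards 0, rising growth inhibition; 0, no net growth; 0 to -100, cell death. Compounds scoring below 10 were considered active.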 A number with no mark means an inactive call. Calls of active or inactive are those of the source.

Experiments:
Test in all cases: NCI-60 one-dose screen, 48 h (100 = growth as untreated, 0 = no growth, -100 = all killed)
Details in all cases: 10 µM unless noted
[1] = system: SK-MEL-2 melanoma
[2] = system: EKVX NSCLC
[3] = system: SN12C renal
[4] = system: UO-31 renal
[5] = system: TK-10 renal
[6] = system: ACHN renal
[7] = system: CAKI-1 renal
[8] = system: A498 renal
[9] = system: CCRF-CEM leukemia
[10] = system: MOLT-4 leukemia
[11] = system: SR leukemia
[12] = system: RPMI-8226 leukemia
[13] = system: OVCAR-8 ovarian
[14] = system: OVCAR-5 ovarian
[15] = system: OVCAR-4 ovarian
[16] = system: SK-OV-3 ovarian
[17] = system: IGROV1 ovarian
[18] = system: OVCAR-3 ovarian
[19] = system: NCI/ADR-RES ovarian
[20] = system: HS 578T breast

Compound | growth [1] | growth [2] | growth [3] | growth [4] | growth [5] | growth [6] | growth [7] | growth [8] | growth [9] | growth [10] | growth [11] | growth [12] | growth [13] | growth [14] | growth [15] | growth [16] | growth [17] | growth [18] | growth [19] | growth [20]
N#Cc1ccc(/C=N/NC(=O)c2[nH]c3ccc(Br)cc3c2-c2ccccc2)o1 | 22.9% | 12.9% | 5.87% (active) | 24.8% | 27.8% | 8.88% (active) | 26.9% | 78.1% | -3.51% (active) | 1.36% (active) | 4.35% (active) | 3.55% (active) | -21.9% (active) | 15.9% | 35% | 44% | 13.9% | 14.6% | -40.9% (active) | 
CC1=C(C(=O)c2ccccc2)C(c2cccc(Cl)c2Cl)n2c(nc3ccccc32)N1 (stereo unspecified) | 76% | 46.3% | 53.6% | 67.7% | 102% | 71.9% | 47% | 116% | 40.5% | 45.6% | 39.2% | 86% | 26.3% | 60.3% | 65.2% | 33.7% | 77.7% | 35.5% | 19.1% | 
COc1ccc(-c2nnc3ccc(N/N=C/c4ccc(O)cc4)nn23)cc1 | 73.2% | 37.8% | 42.3% | 30.3% | 38.9% | 43.5% | 21.5% | 91.9% | 14.1% |  |  | 13.1% | 45.4% | 88.9% | 47.9% | 104% | 39.3% | 37.6% | 26% | 46.8%
COc1ccc(C(=O)/C=C/c2ccc3ccccc3c2)cc1S(N)(=O)=O | 53.4% | -73.4% (active) | -43.7% (active) | -87.2% (active) | -82.3% (active) | -92.2% (active) | 2.11% (active) | 97.2% | 5.96% (active) |  |  | -17.5% (active) | -60.6% (active) | -43.4% (active) | 32.5% | 22.5% | -8.23% (active) | -41.9% (active) | 18.9% | 68.8%
N#Cc1c(NCc2ccccc2)n[nH]c1Nc1ccccc1 | 20.7% | 52.8% | 50.8% | 38.5% | 75.5% | 38.1% | 33.4% | 79% | 18.3% |  |  | 37.3% | 61.1% | 84.4% | 52.9% | 68% | 89.6% | 66.8% | 59.9% | 84.6%
COc1ccc(C(=O)/C=C/c2cc3c(cc2Br)OCO3)cc1S(N)(=O)=O | 89.2% | 4.57% (active) | -12.5% (active) | -44.5% (active) | 16.8% | -23% (active) | -20.2% (active) | 88.7% | 5.43% (active) |  |  | -13.6% (active) | -21% (active) | -7.93% (active) | 28% | 69% | 3.7% (active) | -57.5% (active) | 13.8% | 30.3%
O=C(NNc1nc2cc(F)ccc2n2c(CN3CC4CNCC4C3)ccc12)c1ccncn1 (stereo unspecified) | 42.7% | 12.7% | 7.46% (active) | 15.6% | 29.9% | 8.07% (active) | 12.1% | 59% | 12.7% |  |  | 21.6% | 13% | 34.8% | 28.6% | 31.5% | 22.1% | 43.1% | 59.8% | 45.3%
COc1cccc(/C=C/C(=O)c2ccc(OC)c(S(N)(=O)=O)c2)c1 | 96.5% | 49.4% | 14.5% | 2.53% (active) | 21.2% | -40.4% (active) | 26.5% | 115% | 2.26% (active) |  |  | -9.86% (active) | 10.5% | 24.2% | 57.7% | 67.8% | 42.1% | 16.3% | 13.3% | 91.6%
